Assay results from PubChem BioAssay (EPA / NIEHS).
Inconclusive results are not listed. Active and inactive are the calls of the source. Rule for the calls, unless noted: active = hit-call score of the fitted dose curve at least 0.9, where 1 is the maximum; inactive = score below 0.9.

Columns and labels:
[1] = biological target: Paired box protein Pax-6 (Homo sapiens) (UniProt P26367); assay: ATG_Pax6_CIS: Attagene CIS-FACTORIAL HepG2 Assay for human Paired Box 6 (PAX6) (AID 2282956); details: HepG2 CIS-FACTORIAL PAX6 reporter transcription, RNA readout; actives raise or lower the signal
Paired box protein Pax-6 (Homo sapiens), sequence (P26367 whole entry, looked up): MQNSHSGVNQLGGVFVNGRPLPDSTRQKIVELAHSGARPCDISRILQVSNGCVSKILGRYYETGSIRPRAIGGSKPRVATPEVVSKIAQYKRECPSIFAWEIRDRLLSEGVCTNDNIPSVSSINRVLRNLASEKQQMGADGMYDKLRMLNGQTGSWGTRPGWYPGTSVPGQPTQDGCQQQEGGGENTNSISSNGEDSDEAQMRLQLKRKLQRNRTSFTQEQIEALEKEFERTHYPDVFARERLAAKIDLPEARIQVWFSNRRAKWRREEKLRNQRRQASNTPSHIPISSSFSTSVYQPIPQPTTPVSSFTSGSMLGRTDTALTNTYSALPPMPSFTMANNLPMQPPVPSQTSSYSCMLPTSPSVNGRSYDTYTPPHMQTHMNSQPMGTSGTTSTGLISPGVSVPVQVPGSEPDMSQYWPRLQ
Outline: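 Fluorescent RT-PCR products separated by capillary electrophoresis report PAX6-linked promoter mRNA in HepG2 cells 24 h post-dose. Curves fitted bidirectionally, DMSO as negative control.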

[2] = ATG_PXRE_CIS: Attagene CIS-FACTORIAL HepG2 Assay for human Pregnane X Receptor Element (PXRE) (AID 2282957); details: HepG2 Attagene CIS-FACTORIAL PXRE reporter, mRNA; actives raise or lower the signal
Outline: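 Endogenous transcription factor activity in HepG2 was gauged through induction of reporter mRNA driven by a cis-regulating promoter element, sampled 24 h post-treatment. Activity was fitted in both directions against DMSO negative control.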

[3] = ATG_PPRE_CIS: Attagene CIS-FACTORIAL HepG2 Assay for human Peroxisome Proliferator-activated Response Element (PPRE) (AID 2282958); details: HepG2 PPRE cis-element reporter, Attagene transcription factor profiling; actives raise or lower the signal
Outline: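 After human HepG2 hepatoma cells were transiently transfected with cis-promoter reporter constructs, they were exposed to test chemicals for 24 hours. Reporter RNA was then reverse-transcribed, PCR-amplified, FAM-labeled, HpaI-digested and quantified by capillary electrophoresis.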

[4] = ATG_Sox_CIS: Attagene CIS-FACTORIAL HepG2 Assay for human SRY-box transcription factor (SOX) (AID 2282960); details: HepG2 Attagene cis-factorial SOX reporter, mRNA; actives raise or lower the signal
Outline: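 Using transiently transfected HepG2 cells, reporter transcription driven by cis elements was assessed 24 h after dosing. Signal was fluorescence of capillary-separated RT-PCR products, with DMSO defining baseline activity.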

[5] = biological target: Transcription factor Sp1 (Homo sapiens) (UniProt P08047); assay: ATG_Sp1_CIS: Attagene CIS-FACTORIAL HepG2 Assay for human Specificity Protein 1 (Sp1) (AID 2282961); details: HepG2 Sp1 cis-reporter transcription, actives raise or lower the signal
Transcription factor Sp1 (Homo sapiens), sequence (P08047 whole entry, looked up): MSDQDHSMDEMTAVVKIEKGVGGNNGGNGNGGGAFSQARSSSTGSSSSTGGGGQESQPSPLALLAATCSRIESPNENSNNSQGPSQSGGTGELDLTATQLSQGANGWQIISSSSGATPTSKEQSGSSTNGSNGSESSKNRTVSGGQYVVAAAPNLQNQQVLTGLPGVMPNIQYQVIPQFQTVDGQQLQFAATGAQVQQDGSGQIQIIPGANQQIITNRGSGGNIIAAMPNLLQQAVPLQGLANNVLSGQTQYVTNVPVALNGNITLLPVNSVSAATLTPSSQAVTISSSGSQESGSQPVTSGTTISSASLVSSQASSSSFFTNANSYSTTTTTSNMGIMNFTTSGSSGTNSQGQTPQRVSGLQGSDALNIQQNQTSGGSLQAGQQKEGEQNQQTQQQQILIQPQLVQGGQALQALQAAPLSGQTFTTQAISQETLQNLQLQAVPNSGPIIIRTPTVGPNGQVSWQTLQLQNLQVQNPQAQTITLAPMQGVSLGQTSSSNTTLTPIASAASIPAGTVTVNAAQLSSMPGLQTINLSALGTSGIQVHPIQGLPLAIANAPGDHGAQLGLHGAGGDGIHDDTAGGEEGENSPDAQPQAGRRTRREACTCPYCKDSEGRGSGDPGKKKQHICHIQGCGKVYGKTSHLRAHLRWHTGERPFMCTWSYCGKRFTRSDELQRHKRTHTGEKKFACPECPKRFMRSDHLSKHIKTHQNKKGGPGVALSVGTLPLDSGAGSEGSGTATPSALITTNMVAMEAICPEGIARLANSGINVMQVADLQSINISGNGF
Outline: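 After transient transfection of HepG2 cells with cis-promoter reporter units and 24 h chemical treatment, reporter transcripts were quantified by RT-PCR and capillary electrophoresis fluorescence. Gain- and loss-of-signal fitted against DMSO.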

[6] = ATG_SREBP_CIS: Attagene CIS-FACTORIAL HepG2 Assay for human Sterol Regulatory Element Binding (SREBP) (AID 2282962); details: HepG2 Attagene cis-factorial SREBP reporter, mRNA; actives raise or lower the signal
Outline: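 Endogenous factor activity is measured in HepG2 through multiplexed reporter units under cis-element control. Following a 24 h incubation, reporter transcripts are reverse-transcribed, PCR-amplified and sized by capillary electrophoresis; activity is fitted in both directions relative to DMSO.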

[7] = biological target: Signal transducer and activator of transcription 3 (Homo sapiens) (UniProt P40763); assay: ATG_STAT3_CIS: Attagene CIS-FACTORIAL HepG2 Assay for human Signal Transducer and Activator of Transcription 3 (STAT3) (AID 2282963); details: HepG2, Attagene cis-factorial STAT3 reporter transcription; actives raise or lower the signal
Signal transducer and activator of transcription 3 (Homo sapiens), sequence (P40763 whole entry, looked up, the tested form may be a part): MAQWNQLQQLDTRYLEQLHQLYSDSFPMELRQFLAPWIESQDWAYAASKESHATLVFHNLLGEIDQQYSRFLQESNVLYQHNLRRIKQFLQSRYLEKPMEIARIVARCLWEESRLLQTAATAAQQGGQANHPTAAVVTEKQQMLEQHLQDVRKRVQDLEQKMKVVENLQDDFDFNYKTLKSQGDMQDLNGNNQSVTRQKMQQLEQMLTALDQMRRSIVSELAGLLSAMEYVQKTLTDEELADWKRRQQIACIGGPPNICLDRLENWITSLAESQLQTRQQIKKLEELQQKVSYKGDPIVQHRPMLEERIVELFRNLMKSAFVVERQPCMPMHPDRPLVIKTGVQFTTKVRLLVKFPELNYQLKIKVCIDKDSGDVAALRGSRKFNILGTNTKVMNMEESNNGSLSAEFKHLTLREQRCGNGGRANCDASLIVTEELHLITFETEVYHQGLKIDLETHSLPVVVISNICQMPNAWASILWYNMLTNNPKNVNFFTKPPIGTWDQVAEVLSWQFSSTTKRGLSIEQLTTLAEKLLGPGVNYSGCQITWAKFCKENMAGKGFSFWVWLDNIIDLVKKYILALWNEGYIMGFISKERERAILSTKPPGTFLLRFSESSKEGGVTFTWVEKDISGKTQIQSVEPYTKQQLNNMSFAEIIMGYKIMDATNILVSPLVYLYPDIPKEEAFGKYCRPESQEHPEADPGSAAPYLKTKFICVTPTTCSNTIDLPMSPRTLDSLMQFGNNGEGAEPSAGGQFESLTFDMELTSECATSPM
Outline: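 Fluorescence intensity of 6-FAM-labelled reporter fragments, separated by capillary electrophoresis after RT-PCR, gave the signal. Cells were HepG2 transfected with cis-element reporter units and treated 24 h; fitting was bidirectional relative to DMSO.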

[8] = ATG_TA_CIS: Attagene CIS-FACTORIAL HepG2 Assay for human TA Basal Promoter (AID 2282964); details: HepG2 Attagene CIS-factorial TA basal promoter reporter; actives raise or lower the signal
Outline: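 HepG2 cells transiently transfected with multiplexed cis-promoter reporter units, dosed 24 h. Reporter mRNA measured by RT-PCR, 6-FAM labelling, HpaI digestion and capillary electrophoresis; bidirectional fit versus DMSO baseline, serving as background control.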

[9] = ATG_TCF_b_cat_CIS: Attagene CIS-FACTORIAL HepG2 Assay for human T-Cell-Factor with beta-catenin (TCF/b-cat) (AID 2282965); details: HepG2 TCF/beta-catenin cis-reporter transcription, actives raise or lower the signal
Outline: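 Cells of the HepG2 line carry transiently transfected reporter units whose promoters respond to endogenous factors. Twenty-four hours post-dosing, reporter mRNA induction is measured by fluorescent RT-PCR and capillary electrophoresis, with DMSO as baseline.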

[10] = ATG_TAL_CIS: Attagene CIS-FACTORIAL HepG2 Assay for human TAL Basal Promoter (AID 2282966); details: HepG2 Attagene cis-factorial TAL promoter reporter; actives raise or lower the signal;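 note: background control endpoint measuring basal TAL promoter reporter mRNA not a specific factor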
Outline: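 Endogenous transcription-factor activity is sensed in HepG2 cells through transfected cis-promoter reporter constructs. After 24 h dosing, reporter transcripts are quantified by RT-PCR and capillary electrophoresis. Gain or loss of signal is fitted relative to DMSO.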

[11] = ATG_TGFb_CIS: Attagene CIS-FACTORIAL HepG2 Assay for human Transforming Growth Factor (TGF) (AID 2282967); details: HepG2 Attagene CIS TGFb reporter, mRNA transcription; actives raise or lower the signal
Outline: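 HepG2 cells transiently transfected with cis-promoter-driven multiplexed reporter units; 24 h compound exposure. Reporter mRNA measured by RT-PCR, 6-FAM labeling, HpaI digestion and capillary electrophoresis; bidirectional fit versus DMSO baseline.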

[12] = ATG_VDRE_CIS: Attagene CIS-FACTORIAL HepG2 Assay for human Vitamin D Receptor Element (VDRE) (AID 2282968); details: HepG2 VDRE cis-reporter transcription, actives raise or lower the signal
Outline: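 Compounds were applied for 24 h to HepG2 cells transfected with promoter-regulated reporter units. Total RNA was reverse-transcribed, and reporter amplicons were fluorescently labelled and sized by capillary electrophoresis.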

[13] = biological target: Nuclear receptor subfamily 1 group I member 3 (Homo sapiens) (UniProt Q14994); assay: ATG_CAR_TRANS: Attagene TRANS-FACTORIAL HepG2 Assay for human Constitutive Androstane Receptor (CAR) (AID 2282969; active = hit-call score of the fitted dose curve at least 0.9, where 1 is the maximum;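 note: activators raise reporter mRNA above DMSO so AC50 marks induction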); details: HepG2 Attagene TRANS-FACTORIAL CAR reporter
Nuclear receptor subfamily 1 group I member 3 (Homo sapiens), sequence (Q14994 whole entry, looked up, the tested form may be a part): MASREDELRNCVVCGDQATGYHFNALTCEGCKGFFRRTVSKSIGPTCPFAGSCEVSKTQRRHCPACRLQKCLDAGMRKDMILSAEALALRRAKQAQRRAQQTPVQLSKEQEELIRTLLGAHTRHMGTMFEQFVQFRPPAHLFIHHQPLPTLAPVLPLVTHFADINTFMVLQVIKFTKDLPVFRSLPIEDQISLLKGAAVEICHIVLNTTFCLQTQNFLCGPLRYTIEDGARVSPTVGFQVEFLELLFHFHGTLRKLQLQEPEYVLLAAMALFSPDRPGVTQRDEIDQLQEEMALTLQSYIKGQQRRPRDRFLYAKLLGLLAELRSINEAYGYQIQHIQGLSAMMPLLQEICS
Outline: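 Transiently transfected HepG2, multiplex TRANS reporters (CAR-Gal4 chimera driving GAL4-UAS reporter). 24 h dosing. Readout: reporter transcript by RT-PCR + capillary electrophoresis, fluorescence intensity; positive direction vs DMSO.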

[14] = biological target: Estrogen receptor (Homo sapiens) (UniProt P03372); assay: ATG_ERa_TRANS: Attagene TRANS-FACTORIAL HepG2 Assay for human Estrogen Receptor alpha (ERa) (AID 2282970; active = hit-call score of the fitted dose curve at least 0.9, where 1 is the maximum); details: HepG2 Attagene TRANS ERa GAL4 reporter, mRNA
Estrogen receptor (Homo sapiens), sequence (P03372 whole entry, looked up, the tested form may be a part): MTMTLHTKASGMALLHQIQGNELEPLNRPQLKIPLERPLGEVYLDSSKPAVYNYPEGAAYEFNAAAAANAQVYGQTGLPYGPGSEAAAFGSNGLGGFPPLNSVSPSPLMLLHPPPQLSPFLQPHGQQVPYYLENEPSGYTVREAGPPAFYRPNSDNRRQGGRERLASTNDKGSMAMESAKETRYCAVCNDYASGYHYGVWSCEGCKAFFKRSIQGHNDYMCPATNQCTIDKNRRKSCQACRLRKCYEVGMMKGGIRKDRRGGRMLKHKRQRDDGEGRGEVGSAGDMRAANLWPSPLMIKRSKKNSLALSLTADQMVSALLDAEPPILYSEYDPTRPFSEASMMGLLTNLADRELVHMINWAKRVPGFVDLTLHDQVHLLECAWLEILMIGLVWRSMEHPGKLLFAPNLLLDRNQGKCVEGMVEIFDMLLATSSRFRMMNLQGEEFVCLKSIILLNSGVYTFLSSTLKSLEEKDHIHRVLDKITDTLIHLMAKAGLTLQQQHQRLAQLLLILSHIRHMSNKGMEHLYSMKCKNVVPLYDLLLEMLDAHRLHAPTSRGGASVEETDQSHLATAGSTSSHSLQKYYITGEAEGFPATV
Outline: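 Transfected HepG2 cells carrying GAL4-UAS-driven reporter units were dosed for 24 hours. Total RNA was reverse-transcribed, reporter sequences PCR-amplified, FAM-labelled, HpaI-digested and resolved by capillary electrophoresis. Increases over DMSO control defined activity.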

[15] = biological target: X-box-binding protein 1 (Homo sapiens) (UniProt P17861); assay: ATG_Xbp1_CIS: Attagene CIS-FACTORIAL HepG2 Assay for human X-box Binding Protein 1 (XBP1) (AID 2282972); details: HepG2 XBP1 cis-element reporter, Attagene multiplex; actives raise or lower the signal
X-box-binding protein 1 (Homo sapiens), sequence (P17861 whole entry, looked up): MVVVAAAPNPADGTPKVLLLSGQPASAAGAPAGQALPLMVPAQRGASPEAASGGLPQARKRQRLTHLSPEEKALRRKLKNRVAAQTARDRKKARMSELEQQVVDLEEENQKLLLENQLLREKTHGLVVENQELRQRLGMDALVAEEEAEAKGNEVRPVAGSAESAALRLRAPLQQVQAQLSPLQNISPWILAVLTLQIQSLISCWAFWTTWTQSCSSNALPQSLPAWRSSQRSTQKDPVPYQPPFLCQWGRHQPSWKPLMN
Outline: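 Multiplexed cis-reporter readout in transfected HepG2 liver cells. Exposure lasted 24 hours. Activity in either direction was fitted against DMSO as negative control and baseline.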

[16] = ATG_M_19_TRANS: Attagene TRANS-FACTORIAL HepG2 Assay for M19 Transcription Factor (Internal Marker) (AID 2282974; active = hit-call score of the fitted dose curve at least 0.9, where 1 is the maximum); details: HepG2 Attagene TRANS-FACTORIAL M19 internal marker reporter
Outline: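 Gain-of-signal in reporter mRNA, relative to DMSO, was scored from capillary electrophoresis fluorescence. HepG2 cells carried transiently transfected multiple reporter transcription units and were incubated with test chemicals for 24 h.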

[17] = ATG_GAL4_TRANS: Attagene TRANS-FACTORIAL HepG2 Assay for GAL4 (Internal Marker) (AID 2282976; active = hit-call score of the fitted dose curve at least 0.9, where 1 is the maximum); details: HepG2 Attagene TRANS GAL4 internal marker reporter
Outline: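 Fluorescence from capillary electrophoresis of labelled RT-PCR products quantifies reporter mRNA induction after 24 h dosing of HepG2 cells carrying transfected GAL4-UAS reporter transcription units. Vehicle DMSO serves as baseline.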

[18] = biological target: Estrogen-related receptor gamma (Homo sapiens) (UniProt P62508); assay: ATG_ERRg_TRANS: Attagene TRANS-FACTORIAL HepG2 Assay for human Estrogen-Related Receptor gamma (ERRg) (AID 2282977; active = hit-call score of the fitted dose curve at least 0.9, where 1 is the maximum;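 note: hits increase reporter signal over DMSO so potencies reflect activators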); details: HepG2 Attagene TRANS reporter, ERRg transactivation
Estrogen-related receptor gamma (Homo sapiens), sequence (P62508 whole entry, looked up, the tested form may be a part): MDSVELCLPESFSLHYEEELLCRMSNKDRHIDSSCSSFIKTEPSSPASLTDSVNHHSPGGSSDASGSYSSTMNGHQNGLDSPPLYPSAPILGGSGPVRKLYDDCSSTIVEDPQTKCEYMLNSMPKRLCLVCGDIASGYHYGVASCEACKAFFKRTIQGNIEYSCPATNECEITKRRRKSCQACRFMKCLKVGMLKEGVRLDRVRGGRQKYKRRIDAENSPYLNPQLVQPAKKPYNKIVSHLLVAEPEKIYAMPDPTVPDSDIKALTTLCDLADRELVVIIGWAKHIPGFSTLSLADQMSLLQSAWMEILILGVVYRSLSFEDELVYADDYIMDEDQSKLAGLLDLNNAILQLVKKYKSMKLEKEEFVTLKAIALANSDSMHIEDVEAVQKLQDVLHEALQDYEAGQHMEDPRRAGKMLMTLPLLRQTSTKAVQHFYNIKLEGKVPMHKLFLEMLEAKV
Outline: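 Induction of reporter transcripts through a chimeric NR-Gal4 protein is quantified in transfected human HepG2 liver cells after 24 h chemical exposure, using RT-PCR with capillary electrophoresis detection and DMSO as baseline.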

[19] = ATG_RORE_CIS: Attagene CIS-FACTORIAL HepG2 Assay for human RAR-related Orphan Receptor Element (RORE) (AID 2282959); details: HepG2 Attagene cis-factorial RORE reporter, mRNA; actives raise or lower the signal
Outline: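 Measured here: transcript induction of a cis-regulated reporter in HepG2 cells transiently transfected via FuGene 6. After 24 h, RNA was processed by RT-PCR and fluorescent capillary electrophoresis; DMSO defined baseline activity.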

Compound: O=C(O)COCCN1CCN(C(c2ccccc2)c2ccc(Cl)cc2)CC1 (configuration not stated)
- outcome [1]: inactive
- outcome [2]: inactive
- outcome [3]: inactive
- outcome [4]: inactive
- outcome [5]: inactive
- outcome [6]: inactive
- outcome [7]: inactive
- outcome [8]: inactive
- outcome [9]: inactive
- outcome [10]: inactive
- outcome [11]: inactive
- outcome [12]: inactive
- outcome [13]: inactive
- outcome [14]: inactive
- outcome [15]: inactive
- outcome [16]: inactive
- outcome [17]: inactive

Compound: COc1ccc(O)cc1
- outcome [1]: inactive
- AC50 [2]: 57.5 µM (active)
- outcome [3]: inactive
- outcome [4]: inactive
- outcome [5]: inactive
- outcome [6]: inactive
- outcome [7]: inactive
- outcome [8]: inactive
- outcome [9]: inactive
- outcome [10]: inactive
- outcome [11]: inactive
- outcome [12]: inactive
- outcome [15]: inactive
- outcome [16]: inactive
- outcome [17]: inactive

Compound: OCCN1CCNCC1
- outcome [1]: inactive
- outcome [2]: inactive
- outcome [3]: inactive
- outcome [4]: inactive
- outcome [5]: inactive
- outcome [6]: inactive
- outcome [7]: inactive
- outcome [8]: inactive
- outcome [9]: inactive
- outcome [10]: inactive
- outcome [11]: inactive
- outcome [12]: inactive
- outcome [15]: inactive
- outcome [17]: inactive
- outcome [18]: inactive

Compound: Fc1c(F)c(F)c(Br)c(F)c1F
- outcome [1]: inactive
- AC50 [2]: 46.5 µM (active)
- outcome [3]: inactive
- outcome [4]: inactive
- outcome [5]: inactive
- outcome [6]: inactive
- outcome [7]: inactive
- outcome [8]: inactive
- outcome [9]: inactive
- outcome [11]: inactive
- outcome [12]: inactive
- outcome [13]: inactive
- outcome [15]: inactive

Compound: CCCc1c(OCCCOc2ccc(OCC(=O)O)cc2)ccc(C(C)=O)c1O
- outcome [1]: inactive
- AC50 [2]: 8.44 µM (active)
- AC50 [3]: 272 nM (active)
- AC50 [19]: 4.66 µM (active)
- outcome [5]: inactive
- outcome [6]: inactive
- outcome [7]: inactive
- AC50 [8]: 26.7 µM (active)
- AC50 [9]: 25.6 µM (active)
- outcome [10]: inactive
- AC50 [11]: 70.5 µM (active)
- AC50 [12]: 27.5 µM (active)
- outcome [15]: inactive
- outcome [17]: inactive

Compound: CC1CCC(C(C)CS)CC1S (configuration not stated)
- outcome [1]: inactive
- AC50 [2]: 2.54 µM (active)
- outcome [3]: inactive
- outcome [19]: inactive
- AC50 [5]: 52.1 µM (active)
- outcome [6]: inactive
- outcome [7]: inactive
- outcome [8]: inactive
- AC50 [9]: 49.4 µM (active)
- outcome [10]: inactive
- outcome [11]: inactive
- outcome [12]: inactive
- outcome [15]: inactive
- outcome [17]: inactive

Compound: O=c1cc(-c2ccccc2)oc2cc(O)cc(O)c12
- outcome [1]: inactive
- outcome [2]: inactive
- AC50 [3]: 4280 nM (active)
- outcome [4]: inactive
- outcome [5]: inactive
- outcome [6]: inactive
- outcome [7]: inactive
- outcome [8]: inactive
- outcome [9]: inactive
- outcome [10]: inactive
- outcome [11]: inactive
- outcome [12]: inactive
- outcome [15]: inactive
- outcome [16]: inactive

Compound: Clc1nc(C(Cl)(Cl)Cl)c(Cl)c(Cl)c1Cl
- outcome [1]: inactive
- AC50 [2]: 39.4 µM (active)
- outcome [3]: inactive
- outcome [4]: inactive
- outcome [5]: inactive
- AC50 [6]: 52.5 µM (active)
- outcome [7]: inactive
- outcome [8]: inactive
- AC50 [9]: 62.7 µM (active)
- AC50 [10]: 57.2 µM (active)
- AC50 [11]: 62.2 µM (active)
- outcome [13]: inactive
- outcome [14]: inactive
- outcome [15]: inactive
- outcome [16]: inactive

Compound: O=C(O)C[C@H](O)C[C@H](O)/C=C/c1c(C2CC2)nc2ccccc2c1-c1ccc(F)cc1
- outcome [1]: inactive
- AC50 [2]: 4.9 µM (active)
- outcome [3]: inactive
- outcome [4]: inactive
- outcome [5]: inactive
- AC50 [6]: 0.0712 µM (active)
- outcome [7]: inactive
- outcome [8]: inactive
- outcome [9]: inactive
- outcome [10]: inactive
- outcome [11]: inactive
- outcome [12]: inactive
- outcome [14]: inactive
- outcome [15]: inactive
- outcome [17]: inactive
